# The supplement of paper PMC11383364
# ± gives the standard deviation of the averaged measurements.
# System: SUM149
# Test: percent difference in area under dose-response curve of relative cell number, RPMI vs HPLM; higher = drug relatively more effective in HPLM than RPMI (negative = less effective in HPLM)
# Conditions: treatment time: 72 h; dose range: 10-point, 1 nM to 20 µM; media compared: RPMI vs HPLM
row,SMILES,percent difference in area under dose-response curve
1,CCc1c2c(nc3ccc(OC(=O)N4CCC(N5CCCCC5)CC4)cc13)-c1cc3c(c(=O)n1C2)COC(=O)[C@]3(O)CC [Irinotecan],-12.2%
2,Oc1ccc(/C=C/c2cc(O)cc(O)c2)cc1 [Resveratrol],-1.11%
3,CNC(=O)c1cc(Oc2ccc(NC(=O)Nc3cc(C(C)(C)C)nn3-c3ccc4ncccc4c3)c(F)c2)ccn1,-8.43%
4,Cc1cc(=O)oc2c(C=O)c(O)ccc12,5.18%
5,Nc1ccn([C@@H]2O[C@H](CO)[C@@H](O)C2(F)F)c(=O)n1 [Gemcitabine],-24.6 ± 5.4%
6,O=C(NCCCNc1nc(Nc2cccc(NC(=O)N3CCCC3)c2)ncc1I)c1cccs1,-9.09%
7,CC/C(=C(\c1ccccc1)c1ccc(OCCN(C)C)cc1)c1ccccc1 [Tamoxifen_Citrate],-4.18%
8,CC[C@@H]1C(=O)N(C)c2cnc(Nc3ccc(C(=O)NC4CCN(C)CC4)cc3OC)nc2N1C1CCCC1,-23%
9,O=c1[nH]c(=O)n([C@H]2C[C@H](O)[C@@H](CO)O2)cc1F [Floxuridine],14.1%
10,Cc1ccc(F)c(NC(=O)Nc2ccc(-c3cccc4[nH]nc(N)c34)cc2)c1 [Linifanib],0.938%
11,CO[C@H]1C[C@@H]2CC[C@@H](C)[C@@](O)(O2)C(=O)C(=O)N2CCCC[C@H]2C(=O)O[C@H]([C@H](C)C[C@@H]2CC[C@@H](O)[C@H](OC)C2)CC(=O)[C@H](C)/C=C(\C)[C@@H](O)[C@@H](OC)C(=O)[C@H](C)C[C@H](C)/C=C/C=C/C=C/1C [Rapamycin],12.8%
12,Nc1ccn([C@@H]2C=C(CO)[C@@H](O)[C@H]2O)c(=O)n1 [Cyclopentenyl_cytosine],2.58%
